Results: PubChem BioAssay AID504941 (Broad Institute, 2011)
About 170 (14%) of roughly 1,200 compounds were called active. How the calls were made is not given here. The list is a sample of the results. Entries with a potency or affinity are not part of this list.

Assay: E. coli Tat export inhibitors, dose response, cherry-pick, set 2, plate reader (AID 504941)
Conditions: E. coli Tat transport reporter; series mostly up to 38 µM; activity change, negative = inhibition: at the top concentration

Activity change, negative = inhibition, inactive:
Cc1ccc[n+](CC(=O)c2cc3ccccc3oc2=O)c1 3.31%
Cc1nc2scc(-c3ccccc3)c2c(=O)n1/N=C/c1ccco1 11.6%
Cc1ccc(-n2c3nc(=O)[nH]c(=O)c-3cc3c(C)nn(-c4ccccc4)c32)c(C)c1 11.6%
COc1ccc(-c2noc(CSc3nnc(-c4ccncc4)n3-c3ccc(F)cc3)n2)cc1OC -7.91%
CCCCc1c(O)nc(SCC(=O)c2ccccc2)[nH]c1=O 3.64%
CCN(CC)CCCn1c(C)cc2c(c1=O)C(c1cccc(Cl)c1)C(C#N)=C(N)O2 (stereo not drawn) 17.9%
Cc1cc(Cl)ccc1NC(=O)CN1CCCC1 -11.6%
Cc1ccc(NC(=O)CN2CCN(c3ccccn3)CC2)c(Cl)c1 12.6%
O=C(CCCn1c(=O)[nH]c2ccsc2c1=O)N1CCCCC1 -18.6%
CC(C)OC(=O)Cn1c(=O)oc2ccccc21 -1.58%
O=C(C1CC(=O)N(C2CCCC2)C1)N1CCN(c2ccc(F)cc2)CC1 (stereo not drawn) -6.74%
Nc1nc2ccc([N+](=O)[O-])c(N)c2s1 15.8%
CCCn1c(=N)c(S(=O)(=O)c2ccc(F)cc2)cc2c(=O)n3cccc(C)c3nc21 -9.12%
CC(C)c1cc(C(N)=O)c(NC(=O)c2cccc(COc3ccc(Cl)cc3)c2)s1 10.4%
CCn1nc(-c2ccccc2)c2nc3ccccc3nc21 27.2%
C=C1CSc2nc(=O)c3c4c(sc3n21)CCCC4 7.3%
COc1ccc(C(CNC(=O)c2cc(SC)ccc2Cl)N(C)C)cc1 (stereo not drawn) 0.77%
O=c1/c(=C/c2ccc(O)c([N+](=O)[O-])c2)sc2nc3ccccc3n12 4.56%
CCn1cc(C(=O)O)c(=O)c2cc(F)c(N3CCN(C(=S)NC(=O)c4ccc(F)c(F)c4)CC3)cc21 422%
Cc1ccnc(NC(c2cccnc2)c2ccc3cccnc3c2O)c1 (stereo not drawn) 1.66%
Oc1c(Br)cc(C2N=C(c3ccccc3)NO2)cc1Br (stereo not drawn) 13.5%
CCOC(=O)C1(c2nc(N)cs2)COC(=O)C1 (stereo not drawn) 8.65%
COc1ccccc1-c1ccc(=O)n(CC(=O)Nc2ccc(C(=O)N3CCCC3)cc2)n1 -4.17%
Nc1nc(NCC2CCCO2)nc(Nc2cccc(Cl)c2)c1[N+](=O)[O-] (stereo not drawn) -1.52%
O=C(c1ccccc1)N1CCN(c2nc3ccc([N+](=O)[O-])cc3s2)CC1 8.95%
COc1ccc(CNC(=O)Cn2nnc(-c3ccc(NC(=O)C4CCCCC4)cc3)n2)cc1 11.5%
O=C(NCc1cccs1)Nc1cccc(Cl)c1 -9.39%
Cc1ccc(NC(=O)c2ncn(CCCNCc3ccccn3)n2)cc1C 7.97%
COc1ccc(CCNC(=O)CN2CCOc3ccccc32)cc1OC 15.9%
COc1ccc(N2CCN(C3CC(=O)N(c4ccc5c(c4)OCCO5)C3=O)CC2)cc1 (stereo not drawn) 31.4%
Cc1ccc(O)c(C(=O)c2coc(=N)c(C(=O)NC(C)C)c2)c1 -5.5%
C=CCNc1ccccc1S(=O)(=O)NCc1ccccc1 15.6%
O=C(Nc1ccc(Oc2ccccc2)nc1)C1CCCCN1Cc1ccc(OCCO)cc1 (stereo not drawn) 1.23%
CCOc1ccc(Nc2nc3c(c(=O)[nH]2)CCCC3)cc1 4.88%
COc1ccc(/C=C/C(=O)Nc2ccccc2C(=O)O)cc1OC 1.99%
NS(=O)(=O)c1ccc(CCNC(=O)Cc2ccc(S(=O)(=O)N3CCCC3)s2)cc1 -6%
CCn1cc(C(=O)O)c(=O)c2cc(F)c(N3CCN(C)CC3)cc21 -89.3%
CC1COc2c(N3CCN(C)CC3)c(F)cc3c(=O)c(C(=O)O)cn1c23 (stereo not drawn) -81.4%
O=C(NC(Cc1ccccc1)c1nc2ccccc2[nH]1)c1ccc(Cl)c([N+](=O)[O-])c1 (stereo not drawn) -0.833%
CCOC(=O)c1c(C)[nH]c(C(=O)N(C)Cc2cccc(OC)c2OC)c1C -7.53%
COc1ccccc1NS(=O)(=O)c1cccc(N=C2N=C(N)c3ccccc32)c1 -10.2%
CC(=O)Nc1sc(NC(=O)c2ccccc2)nc1-c1cccs1 -0.47%
Cc1ccc(/C=N/NC(=O)c2ccc(Cn3cc([N+](=O)[O-])cn3)o2)cc1 0.708%
O=C(NCc1cccnc1)C(=O)NCC1OCCN1S(=O)(=O)c1ccc(F)cc1 (stereo not drawn) 4.34%
COc1ccc(C(=O)OC(C)CN2CCN(C)CC2)cc1 (stereo not drawn) 3.65%
Cc1ccc(-n2c(O)c(C=Nc3ccccc3-c3n[nH]c(=S)[nH]c3=O)c3ccccc3c2=O)cc1C 3.74%
Cc1cc(NC(=O)c2ccc([N+](=O)[O-])cc2)n(C)n1 -2.67%
COc1ccc(/C=C(/NC(=O)c2cccc([N+](=O)[O-])c2)C(=O)O)cc1 -2.44%
O=C(NC(=S)NNC(=O)c1ccccc1O)c1ccccc1 -1.95%
COCC(=O)Nc1nnc(Cc2ccc(OC)cc2)s1 11%
CC(Oc1cccnc1[N+](=O)[O-])C(=O)N1CCc2ccccc21 (stereo not drawn) 18.9%
Cc1nc(-c2cccc(S(=O)(=O)N3CCOCC3)c2)cs1 5.67%
COc1ccc(NC(=O)c2ccccc2[N+](=O)[O-])cc1OC 2.8%
CCN(CC)S(=O)(=O)c1cc(NC(=O)c2ccc(-n3cncn3)c([N+](=O)[O-])c2)ccc1C -3.92%
NC(=O)Cn1c(-c2nonc2N)nc2ccccc21 -3.26%
CCCC(=O)Nc1ccc(NC(=O)c2ccccn2)cn1 -2.92%
Cc1onc(-c2ccccc2)c1C(=O)Nc1nc(-c2cc(F)ccc2F)cs1 21.2%
Cc1onc(-c2c(F)cccc2Cl)c1C(=O)Nc1sc2c(c1C#N)CCC(C(C)(C)C)C2 (stereo not drawn) -4.11%
Cc1ccccc1NC(=O)NCCN1C(=O)C2C3C=CC(C3)C2C1=O (stereo not drawn) 9.55%
CCOC(=O)c1ccccc1NC(=S)N1CC(C)CC(C)C1 (stereo not drawn) -10%
CCOC(=O)c1sc(Nc2nc3ccc(OC)cc3s2)cc1C 35.6%
CCCn1c(N)c(C(=O)CSc2nnnn2-c2ccc(O)cc2)c(=O)n(C)c1=O 21.5%
COC(=O)/C(=C/c1ccco1)NC(=O)c1ccccc1 3.77%
O=C1OCCN1C(=O)[C@H]1[C@H](c2ccc(Cl)cc2)C(c2ccccc2)=NN1c1ccccc1 8.19%
COc1cccc(-c2cc(=O)c3cc(NC(C)=O)ccc3[nH]2)c1 37.7%
Cc1c(NC2=NC3(CCCCC3)Cc3ccccc32)c(=O)n(-c2ccccc2)n1C 9%
O=C(Nc1cccc(NC(=O)c2cccnc2)c1)c1ccccc1 17.9%
O=C1CN(S(=O)(=O)c2ccccc2C(F)(F)F)CCN1 9.82%
CCCOc1cccc(C(=O)Nc2ccc(Br)cc2F)c1 -4.33%
COc1ccc(OC)c(NC(=O)c2cccnc2)c1 0.43%
Cc1nn(-c2ccccc2)c(C)c1NC(=O)COC(=O)c1ccc(Cl)c(S(N)(=O)=O)c1 3.3%
CNC(=S)N1CCN(c2c(F)cc3c(=O)c(C(=O)O)cn(C4CC4)c3c2OC)CC1C (stereo not drawn) 395%
COc1cc(C(=O)Oc2cc(C)cc(C)c2)cc(OC)c1OC 36%
Cc1ccc(C2CC(c3ccccc3)n3ncnc3N2)cc1 (stereo not drawn) -27.9%
COc1cc(OC)cc(C(=O)NC2CC(C)(C)NC(C)(C)C2)c1 -3.59%
Cc1ccccc1NC(=O)CCN1CCN(CCO)CC1 8.38%
CN(Cc1cn[nH]c1-c1ccc(-c2ccccc2)cc1)CC1CCOCC1 -2.3%
Cc1ccc(Cn2c(=O)oc3ccccc32)cc1 37.8%
O=C(NCc1cccs1)c1cccnc1C(=O)O -11.6%
COc1cc(/C=C(\C#N)c2nn(CCO)c(N)c2C#N)cc(OC)c1OC -2.58%
CCN(CC(=O)NCc1ccc(F)cc1)CC(=O)Nc1ccc(S(=O)(=O)N2CCCC2)cc1 -0.571%
O=C(CSc1nc2ccccc2c(=O)n1CCCN1CCOCC1)Nc1ccc2c(c1)OCO2 -4.12%
CC1CCN(C(=O)C2(NC(=O)Nc3cccc(F)c3)CCCCC2)CC1 18.6%
Cc1nc(SCc2nc3ccccc3[nH]2)c2oc3ccccc3c2n1 -11.4%
Nc1ccc(C(=O)Nc2nc3ccccc3s2)cc1 2.47%
COCc1cc(C)n(CC(=O)NC(C)c2ccccc2)c(=O)c1C#N (stereo not drawn) 4.42%
COc1ccc(S(=O)(=O)Nc2nc3c(s2)CCCC3)cc1 15.9%
CCCCOCC1CN(c2ccccc2)C(=O)CS1 (stereo not drawn) -12.1%
Cc1ccc(C)c(NC(=O)CCN2CCc3ccccc3C2)c1 10.6%
Cc1ccc(NC(=O)COC(=O)CCC(=O)c2cccs2)c(C)c1 -7.07%
COc1ccc(N(CC(=O)NCc2ccc(Cl)cc2)S(=O)(=O)c2ccccc2[N+](=O)[O-])c(OC)c1 13.4%
Cc1cc(C)nc(SC(C)C(=O)N/N=C/c2cccs2)n1 (stereo not drawn) -3.03%
Cc1ccc(C(=O)c2cnc3ccccc3c2-c2ccccc2)cc1 6.74%
CC1=NCC(C)c2c1[nH]c1ccccc21 (stereo not drawn) 18.7%
Cc1cccc(/C=N/NC(=O)c2cc(C3CC3)nc3ccccc23)n1 0.812%
O=C(NCc1ccccc1)C(=O)NCC1OCCN1S(=O)(=O)c1ccc([N+](=O)[O-])cc1 (stereo not drawn) 2.79%
Cc1noc(C)c1COC(=O)c1cccc(S(=O)(=O)N2CCOCC2)c1 13.1%
C#CCOCCOCCOCCNc1nc(N2CCN(C(=O)Cn3cc(CC(C)O)nn3)CC2)nc(N2CCN(C(=O)[C@H](CCCCN)n3cc(CCCC)nn3)CC2)n1 (stereo partly drawn) 13.3%
Cc1ccc2cccc(OCC(=O)N3CCc4ccccc43)c2n1 2.15%
COc1cccc(-n2c(SCc3ccccn3)nc3c(c2=O)SCC3)c1 38.5%
COc1ccc(CCNC(=O)/C=C/c2ccco2)cc1OC 9.53%
COc1ccccc1N1CCN(c2nc(-c3ccccc3)cc(C(F)(F)F)n2)CC1 -1.92%
Cc1ccccc1OCC(=O)Nc1nnc(-c2ccncc2)s1 -14.8%
NC1C2CN(c3nc4c(cc3F)c(=O)c(C(=O)O)cn4-c3ccc(F)cc3F)CC12 (stereo not drawn) -67.3%
CSc1cccc(NC(=O)CN(C)S(=O)(=O)c2cnc[nH]2)c1 -1.69%
O=C(N/C(=C/c1ccccc1)C(=O)N1CCCCC1)c1ccc(Br)o1 12.3%
COc1ccc(OC)c(C(=O)CSc2nnc(-c3cccs3)o2)c1 30.7%
COc1cccc(NC(=O)c2ccc3c(SCC(=O)O)c4c(nc3c2)CCCC4)c1 9.97%
CC(C)OC(=O)c1nn2c(C(F)(F)F)cc(-c3ccco3)nc2c1Cl -0.449%
O=C(Nc1ccc(Br)cc1)C1CC(O)CN1C(=O)Oc1ccccc1 (stereo not drawn) -1.35%
CCOc1ccc(NC(C(=O)Nc2cccc(C(C)=O)c2)c2ccccc2)cc1 (stereo not drawn) 3.76%
O=C(NC1CC1)c1ccc(N2CCCCC2)c([N+](=O)[O-])c1 -2.46%
COc1cc2cc(CN(CCO)S(=O)(=O)c3ccccc3Cl)c(=O)[nH]c2cc1OC -14.1%
